PubChem BioAssay AID588342 (National Center for Advancing Translational Sciences (NCATS), 2011)
Hit rate of the full screen: of about 360,000 compounds, about 25,000 (6.9%) were called active. Not shown: some 9% with an inconclusive outcome. This excerpt belongs to a sample that is enriched for actives. A number with no mark means an inactive call. Calls follow the shape of the dose curve; as a rule, active = well fitted inhibition curve with a large enough effect; inconclusive = small, poorly fitted or top-dose-only effect; inactive = flat fitted curve, though single readings scatter.

What follows are compounds tested against Luciferin 4-monooxygenase (Photinus pyralis) (UniProt P08659) (assay: qHTS profiling assay for firefly luciferase inhibitor/activator using purifed enzyme and Km concentrations of substrates (counterscreen for miR-21 project)). Conditions: purified FLuc, luminescence inhibition; series mostly up to 57.5 µM; activity change, negative = inhibition: at the top concentration.
Sequence of Luciferin 4-monooxygenase (Photinus pyralis) (P08659 whole entry, looked up): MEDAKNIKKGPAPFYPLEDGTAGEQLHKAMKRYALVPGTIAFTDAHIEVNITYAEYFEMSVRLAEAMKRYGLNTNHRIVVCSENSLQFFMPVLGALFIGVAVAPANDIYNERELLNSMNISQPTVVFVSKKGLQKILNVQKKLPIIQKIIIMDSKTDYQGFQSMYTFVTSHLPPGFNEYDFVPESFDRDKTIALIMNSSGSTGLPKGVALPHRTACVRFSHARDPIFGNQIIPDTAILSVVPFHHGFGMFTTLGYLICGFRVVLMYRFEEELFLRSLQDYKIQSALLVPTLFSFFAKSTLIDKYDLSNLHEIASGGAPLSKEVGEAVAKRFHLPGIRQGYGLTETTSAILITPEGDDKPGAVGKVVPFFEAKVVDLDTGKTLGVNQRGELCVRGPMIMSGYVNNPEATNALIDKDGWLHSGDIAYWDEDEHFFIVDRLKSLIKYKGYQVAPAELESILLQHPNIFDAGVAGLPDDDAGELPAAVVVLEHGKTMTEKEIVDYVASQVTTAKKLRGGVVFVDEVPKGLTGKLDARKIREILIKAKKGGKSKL
Procedure, shortened: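 Purified P. pyralis luciferase (10nM final) with 10uM D-luciferin and 10uM ATP (Km levels) in 50mM Tris acetate pH 7.5, 10mM Mg acetate, 0.01% Tween-20, 0.05% BSA; qHTS 6-point titration, ~60 µM downward; luminescence read.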
Also: nearly all actives have a fitted effect of over 55% in size.
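For activity change, negative = inhibition in this document: plate controls were vehicle for no effect and reference inhibitor for full effect.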
Potency is read from the fitted curve at half-maximal effect.

Point of comparison: `S=c1[nH]nc(-c2cccs2)n1/N=C/c1cn(-c2ccccc2)nc1-c1ccc(Cl)cc1`, “activity change, negative = inhibition” value 2.83%. Against it:
- CCC(=O)N1N=C(c2ccc(OC)cc2)CC1c1cn(-c2ccccc2)nc1-c1cccs1 (stereo not given) — lower, 0.511%
- Cc1c(NC(=O)C(=O)N/N=C/c2cccs2)c(=O)n(-c2ccccc2)n1C — lower, -7.6%
- COc1cccc(NC(=O)CN(C)C(=O)/C=C/c2cn(-c3ccccc3)nc2-c2cccs2)c1 — lower, -13.6%
- O=C(COC(=O)/C=C/c1cn(-c2ccccc2)nc1-c1cccnc1)Nc1ccc(Cl)cc1Cl — higher, 5.4%
- O=C(NCc1cccnc1)c1nc(-c2cccs2)no1 — higher, 3.45%
- COc1ccc(-c2nn(-c3ccccc3)cc2/C=C\C(=O)N2CCOCC2)cc1[N+](=O)[O-] — lower, 0.818%
- O=C(/C=C/c1cccs1)NCc1cccnc1 — lower, -0.859%
- CN(C)c1ccc(NC(=S)N(CCc2ccccc2)C2CC(=O)N(c3c(Cl)cccc3Cl)C2=O)cc1 (stereo not given) — lower, -2.16%
- CCN1CCN(CCCNC(=O)c2cnn(-c3ccc(C)cc3C)c2C2CCN(C(=O)OC(C)(C)C)CC2)CC1 — lower, -2.56%
- O=C(COC(=O)c1cc(=O)[nH]c2ccccc12)NCc1cccc(Cl)c1 — lower, 2.01%
- Cn1cc(S(=O)(=O)N2CCCCCC2)cc1C(=O)N1CCN(c2ccc(F)cc2)CC1 — lower, -14.1%
- CCc1ccc2c(c1)cc(CN(C(=S)Nc1ccccc1Cl)C1CC1)c1nnnn12 — higher, 3.26%
- O=C(Cc1ccccc1)Nc1sc2c(c1C(=O)Nc1ccc(Br)cc1)CCC2 — lower, -3.93%
- Cc1ccc(S(=O)(=O)c2nc(-c3cccs3)oc2N2CCCCC2)cc1 — lower, -14%
- CCOc1cc(C2c3c(-c4ccc(Br)cc4)n[nH]c3C(=O)N2c2ccc(Cl)cc2)ccc1O (stereo not given) — higher, 18.5%
- COc1cccc(C(=O)NNS(=O)(=O)c2ccc(F)cc2)c1 — lower, -3.77%
- CS(=O)(=O)c1ccc2nc(NC(=O)C3C4C=CC(C4)C3C(=O)O)sc2c1 (stereo not given) — lower, -2.44%
- CN(C)c1cccc(C(=O)Nc2nc3ccc(S(=O)(=O)NC(C)(C)C)cc3s2)c1 — lower, -12.4%
- CCCC(=O)Nc1nc2ccc(NC(=O)c3cccnc3)cc2s1 — lower, -20.6%
- O=C(NC1CC(=O)N(c2ccc(F)cc2)C1)c1ccc(S(=O)(=O)N2CCCC2)cc1 (stereo not given) — lower, -0.932%
- COc1cccc(-n2c(SCC(=O)c3c[nH]c4ccccc34)nc3ccccc3c2=O)c1 — higher, 3.3%
- O=C(CSc1nc2ccccc2c(=O)n1-c1ccc(F)cc1)NC1CC1 — lower, 0.482%
- COc1ccccc1N1CCN(S(=O)(=O)CCNC(=O)COc2ccc(F)cc2)CC1 — lower, -6.01%
- COc1ccc(S(=O)(=O)N2CCN(CC(=O)NCC3(N4CCOCC4)CCCCC3)CC2)cc1 — higher, 7.45%
- Cc1cccc(C)c1OC(=O)CSc1nnc(-c2ccccc2)o1 — lower, 2.68%
- COc1cccc(NC(=O)CSc2nnc(-c3cccnc3)o2)c1 — lower, 1.95%
- COC(=O)CSc1nnc(-c2cccnc2)o1 — higher, 4.39%
- CCOC(=O)CSc1nnc(-c2ccc([N+](=O)[O-])cc2)o1 — lower, -18%
- CC1=CC(C)(C)N(C(=O)CSc2nnc(-c3ccccc3)o2)c2ccc(C)cc21 — lower, 0.191%
- Cc1ccccc1CSc1nnc(CCCCCNC(=O)OC(C)(C)C)o1 — lower, -18%
- Cc1ccc(C(=O)N2c3ncnn3C3(CCCCC3)[C@@H]3CCCC[C@@H]32)cc1 — lower, -11.4%
- Cc1ccc(S(=O)(=O)CCC(=O)OCC(=O)NCCc2ccc(S(N)(=O)=O)cc2)cc1 — lower, 0.363%
- COc1ccc(-c2onc(C)c2C)cc1S(=O)(=O)NCC1CCN(Cc2cccc(F)c2)CC1 — higher, 3.47%
- CCN(CC)c1cc(NC2CCCCC2)c2c3c(onc13)-c1ccccc1C2=O — lower, -3.88%
- O=P(O)(CN1CCCCC1)CN1CCCCC1 — higher, 3.43%
- CCOc1ccc(CNC(=O)c2ccc(CS(=O)c3ccccc3)o2)cc1 (stereo not given) — lower, -8.55%
- CCN(CC)S(=O)(=O)c1ccc2[nH]c(=O)cc(C(=O)N(C)C3CCS(=O)(=O)C3)c2c1 (stereo not given) — higher, 3.37%
- CCc1ccc(C2C(C(=O)Nc3ccccc3)=C(C)Nc3c(C(=O)Nc4ccc(C)cc4)cnn32)cc1 (stereo not given) — lower, -4.9%
- CC(=O)Nc1c(C)nn(-c2ccccc2)c1N1CCC(C(=O)Nc2cc(Cl)ccc2C)CC1 — lower, -9.72%

`O=C(O)c1ccc(N/N=C/c2cn(-c3ccccc3)nc2-c2cccs2)cc1` was tested, and the Potency was 0.107 µM (active).
With `O=C(/C=C\c1cn(-c2ccccc2)nc1-c1cccs1)N1CCOCC1` the Potency was 7.57 µM (active).
`O=C(O)/C=C/c1cn(-c2ccccc2)nc1-c1cccs1` was tested, and the Potency was 21.3 µM (active).
For `O=C(NCc1cccnc1)c1cn(-c2ccccc2)nc1-c1cccs1`, the Potency was 6.01 µM (active).
`COc1cccc(C(=O)Nc2nc3ccc(S(C)(=O)=O)cc3s2)c1` was tested, and the Potency was 6.01 µM (active).
In the case of `CS(=O)(=O)c1ccc2nc(NC(=O)c3ccc(Cl)nc3)sc2c1`, the Potency is reported as 21.3 µM (active).
`Cc1ccc(-n2c(SCC(=O)N3CCC(C(=O)O)CC3)nc3ccccc3c2=O)cc1C` was tested, and the Potency was 13.5 µM (active).
In the case of `CCCCSc1nnc(-c2ccc(C)cc2)o1`, the Potency is reported as 2.69 µM (active).
In the case of `Cc1ccc(-c2nnc(SCc3ccccc3C)o2)cc1`, the Potency is reported as 10.7 µM (active).
With `COc1ccc(-c2nnc(SCc3cccnc3)o2)cc1` the Potency was 21.3 µM (active).
